Assay results taken from PubChem BioAssay (NCATS).
Records with an inconclusive call do not appear. The source made the active and inactive calls. The call rests on the fitted dose curve; in most records, active means well fitted cell-killing curve with a large enough effect; inconclusive means small, poorly fitted or top-dose-only effect, or effect the other way; inactive means flat fitted curve, though single readings scatter.

Legend:
Assay in all cases: Primary qHTS to identify gynecologic anti-cancer compounds using libraries of approved drugs and bioactive compounds (AID 1345084); further: nearly all actives have a fitted effect of over 55% in size
C33A = conditions: Gynecologic cancer cell panel viability, ATPlite luminescence, 48 h; series mostly up to 57.5 µM
Outline: (§1)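 Five-concentration response, 48 h; readout is ATP-driven luciferase luminescence.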

CAOV3 = conditions: Gynecologic cancer cell panel viability, ATPlite luminescence, 48 h; series mostly up to 57.5 µM
Outline: as §1

CASKI = conditions: Gynecologic cancer cell panel viability, ATPlite luminescence, 48 h; series mostly up to 57.5 µM
Outline: as §1

Es-2 = conditions: Gynecologic cancer cell panel viability, ATPlite luminescence, 48 h; series mostly up to 57.5 µM
Outline: as §1

HeLa = conditions: Gynecologic cancer cell panel viability, ATPlite luminescence, 48 h; series mostly up to 57.5 µM
Outline: as §1

Hek293T = conditions: Gynecologic cancer cell panel viability, ATPlite luminescence, 48 h, control line for the selectivity index; series mostly up to 57.5 µM
Outline: as §1

JEG-3 = conditions: Gynecologic cancer cell panel viability, ATPlite luminescence, 48 h; series mostly up to 57.5 µM
Outline: as §1

OV90 = conditions: Gynecologic cancer cell panel viability, ATPlite luminescence, 48 h; series mostly up to 57.5 µM
Outline: as §1

PA-1 = conditions: Gynecologic cancer cell panel viability, ATPlite luminescence, 48 h; series mostly up to 57.5 µM
Outline: as §1

SKOV3 = conditions: Gynecologic cancer cell panel viability, ATPlite luminescence, 48 h; series mostly up to 57.5 µM
Outline: as §1

Tov-21-G = conditions: Gynecologic cancer cell panel viability, ATPlite luminescence, 48 h; series mostly up to 57.5 µM
Outline: as §1

Tov112D = conditions: Gynecologic cancer cell panel viability, ATPlite luminescence, 48 h; series mostly up to 57.5 µM
Outline: as §1
On the % scale 0 is the no-effect control and ±100 the full control effect.

C[C@H]1CC[C@@]2(OC1)O[C@H]1CC3C4CC[C@H]5C[C@@H](O[C@@H]6O[C@H](CO)[C@H](O[C@@H]7O[C@H](CO)[C@@H](O)[C@H](O[C@@H]8OC[C@@H](O)[C@H](O)[C@H]8O)[C@H]7O[C@@H]7O[C@H](CO)[C@@H](O)[C@H](O)[C@H]7O)[C@H](O)[C@H]6O)[C@H](O)C[C@]5(C)C4=CC(=O)[C@]3(C)[C@H]1[C@@H]2C (stereo partly drawn)
inactive: activity change, negative = cytotoxicity (C33A) 4.61% [at 11.6 µM] | activity change, negative = cytotoxicity (CAOV3) 5.57% [at 11.6 µM] | activity change, negative = cytotoxicity (CASKI) -2.7% [at 11.6 µM] | activity change, negative = cytotoxicity (Es-2) -0.121% [at 11.6 µM] | activity change, negative = cytotoxicity (HeLa) 9.97% [at 11.6 µM] | activity change, negative = cytotoxicity (Hek293T) 0.949% [at 11.6 µM] | activity change, negative = cytotoxicity (JEG-3) -0.32% [at 11.6 µM] | activity change, negative = cytotoxicity (OV90) -5.92% [at 11.6 µM] | activity change, negative = cytotoxicity (PA-1) 7.95% [at 11.6 µM] | activity change, negative = cytotoxicity (SKOV3) 0.679% [at 11.6 µM] | activity change, negative = cytotoxicity (Tov-21-G) -4.82% [at 11.6 µM] | activity change, negative = cytotoxicity (Tov112D) 2.81% [at 11.6 µM]

O=C(c1ccc(Cl)c([N+](=O)[O-])c1)N1CCN(c2ccccc2F)CC1
inactive: Potency (C33A) | Potency (CAOV3) | outcome (CASKI) | Potency (Es-2) | Potency (HeLa) | Potency (Hek293T) | Potency (JEG-3) | Potency (OV90) | Potency (PA-1) | Potency (SKOV3) | Potency (Tov-21-G) | Potency (Tov112D)

C[C@@H]1O[C@@H](O[C@H]2[C@@H]3C=CO[C@@H](O[C@@H]4O[C@H](CO)[C@@H](O)[C@H](O)[C@H]4O)[C@@H]3[C@@]3(CO)O[C@@H]23)[C@H](OC(=O)/C=C/c2ccc(O)cc2)[C@H](O)[C@H]1O
inactive: Potency (C33A) | Potency (CAOV3) | outcome (CASKI) | Potency (Es-2) | Potency (HeLa) | Potency (Hek293T) | Potency (JEG-3) | Potency (OV90) | Potency (PA-1) | Potency (SKOV3) | Potency (Tov-21-G) | Potency (Tov112D)

C/C=C/C=C/C(O)=C1/C(=O)[C@]2(C)C3/C(=C(O)/C=C/C=C/C)C(=O)C4(C)C1[C@]1(C)O[C@@]4(O)[C@@]3(C)O[C@@]12O
inactive: Potency (C33A) | Potency (CAOV3) | outcome (CASKI) | Potency (Es-2) | Potency (HeLa) | Potency (Hek293T) | Potency (JEG-3) | Potency (OV90) | Potency (PA-1) | Potency (SKOV3) | Potency (Tov-21-G) | Potency (Tov112D)

CC1=COC(OC2OC(CO)C(O)C(O)C2O)C2C(CO)CC(OC(=O)/C=C/c3ccc(O)cc3)C12 (stereo not drawn)
inactive: Potency (C33A) | Potency (CAOV3) | outcome (CASKI) | Potency (Es-2) | Potency (HeLa) | Potency (Hek293T) | Potency (JEG-3) | Potency (OV90) | Potency (PA-1) | Potency (SKOV3) | Potency (Tov-21-G) | Potency (Tov112D)

CC1(C(=O)O)CC[C@]2(C(=O)OC3OC(CO)C(O)C(O)C3O)CC[C@]3(C)C(=CCC4[C@@]5(C)CC[C@H](OC6OCC(O)C(O)C6OC6OC(CO)C(O)C(O)C6O)C(C)(C)C5CC[C@]43C)C2C1 (stereo partly drawn)
inactive: activity change, negative = cytotoxicity (C33A) -1.33% [at 11.6 µM] | activity change, negative = cytotoxicity (CAOV3) -1.35% [at 11.6 µM] | activity change, negative = cytotoxicity (CASKI) -6.1% [at 11.6 µM] | activity change, negative = cytotoxicity (Es-2) 1.53% [at 11.6 µM] | activity change, negative = cytotoxicity (HeLa) 6.18% [at 11.6 µM] | activity change, negative = cytotoxicity (Hek293T) -2.26% [at 11.6 µM] | activity change, negative = cytotoxicity (JEG-3) -0.785% [at 11.6 µM] | activity change, negative = cytotoxicity (OV90) -0.207% [at 11.6 µM] | activity change, negative = cytotoxicity (PA-1) -1.65% [at 11.6 µM] | activity change, negative = cytotoxicity (SKOV3) -6.88% [at 11.6 µM] | activity change, negative = cytotoxicity (Tov-21-G) 15.1% [at 11.6 µM] | activity change, negative = cytotoxicity (Tov112D) -1.55% [at 11.6 µM]

C=C(CCO[C@@H]1O[C@H](CO)[C@@H](O)[C@H](O)[C@H]1O)C(=O)O
inactive: Potency (C33A) | Potency (CAOV3) | outcome (CASKI) | Potency (Es-2) | Potency (HeLa) | Potency (Hek293T) | Potency (JEG-3) | Potency (OV90) | Potency (PA-1) | Potency (SKOV3) | Potency (Tov-21-G) | Potency (Tov112D)

NC(Cc1c[nH]c2ccc(O)cc12)C(=O)O (stereo not drawn)
inactive: Potency (C33A) | Potency (CAOV3) | outcome (CASKI) | Potency (Es-2) | Potency (HeLa) | Potency (Hek293T) | Potency (JEG-3) | Potency (OV90) | Potency (PA-1) | Potency (SKOV3) | Potency (Tov-21-G) | Potency (Tov112D)

CC1(C)CC[C@]2(C(=O)O[C@@H]3O[C@H](CO)[C@@H](O)[C@H](O)[C@H]3O)CC[C@]3(C)C(=CCC4[C@@]5(C)C[C@H](O)[C@H](O[C@@H]6OC[C@@H](O)[C@H](O)[C@H]6O)[C@@](C)(CO)C5CC[C@]43C)C2C1 (stereo partly drawn)
inactive: activity change, negative = cytotoxicity (C33A) 6.67% [at 11.6 µM] | activity change, negative = cytotoxicity (CAOV3) 10.5% [at 11.6 µM] | activity change, negative = cytotoxicity (CASKI) 2.82% [at 11.6 µM] | activity change, negative = cytotoxicity (Es-2) 1.33% [at 11.6 µM] | activity change, negative = cytotoxicity (HeLa) 24.4% [at 11.6 µM] | activity change, negative = cytotoxicity (Hek293T) 12.6% [at 11.6 µM] | activity change, negative = cytotoxicity (JEG-3) 17% [at 11.6 µM] | activity change, negative = cytotoxicity (OV90) 6.42% [at 11.6 µM] | activity change, negative = cytotoxicity (PA-1) 8.05% [at 11.6 µM] | activity change, negative = cytotoxicity (SKOV3) 21.5% [at 11.6 µM] | activity change, negative = cytotoxicity (Tov-21-G) -9.27% [at 11.6 µM] | activity change, negative = cytotoxicity (Tov112D) 3.56% [at 11.6 µM]

COc1ccc(/C=C/C(=O)O[C@@H]2[C@@H](O)[C@@H](O)[C@H](O[C@H]3[C@@H]4C=CO[C@@H](O[C@@H]5O[C@H](CO)[C@@H](O)[C@H](O)[C@H]5O)[C@@H]4[C@@]4(CO)O[C@@H]34)O[C@H]2C)cc1
inactive: Potency (C33A) | Potency (CAOV3) | outcome (CASKI) | Potency (Es-2) | Potency (HeLa) | Potency (Hek293T) | Potency (JEG-3) | Potency (OV90) | Potency (PA-1) | Potency (SKOV3) | Potency (Tov-21-G) | Potency (Tov112D)

O=C(OC1C=C(CO)C2C(OC3OC(CO)C(O)C(O)C3O)OC=CC12O)c1ccc(O)cc1 (stereo not drawn)
inactive: Potency (C33A) | Potency (CAOV3) | outcome (CASKI) | Potency (Es-2) | Potency (HeLa) | Potency (Hek293T) | Potency (JEG-3) | Potency (OV90) | Potency (PA-1) | Potency (SKOV3) | Potency (Tov-21-G) | Potency (Tov112D)

CC1=C2C(=O)C=C(CO)C2C2OC(=O)C(CS(=O)(=O)O)C2C(OC(=O)Cc2ccc(O)cc2)C1 (stereo not drawn)
inactive: Potency (C33A) | Potency (CAOV3) | outcome (CASKI) | Potency (Es-2) | Potency (HeLa) | Potency (Hek293T) | Potency (JEG-3) | Potency (OV90) | Potency (PA-1) | Potency (SKOV3) | Potency (Tov-21-G) | Potency (Tov112D)

COc1cc2c(cc1O)C(c1ccc(O)cc1)C(C)C(C)C2 (stereo not drawn)
inactive: Potency (C33A) | Potency (CAOV3) | outcome (CASKI) | Potency (Es-2) | Potency (HeLa) | Potency (Hek293T) | Potency (JEG-3) | Potency (OV90) | Potency (PA-1) | Potency (SKOV3) | Potency (Tov-21-G) | Potency (Tov112D)

CC1(C)C2CC[C@]3(C)C(C(=O)C=C4[C@H]5C[C@@](C)(C(=O)O)CC[C@]5(C)CC[C@]43C)[C@@]2(C)CC[C@@H]1O (stereo partly drawn)
inactive: Potency (C33A) | Potency (CAOV3) | outcome (CASKI) | Potency (Es-2) | Potency (HeLa) | Potency (Hek293T) | Potency (JEG-3) | Potency (OV90) | Potency (PA-1) | Potency (SKOV3) | Potency (Tov-21-G) | Potency (Tov112D)
